# Laboratory results: PubChem BioAssay AID485297 (National Center for Advancing Translational Sciences (NCATS), 2010)
# About 9,100 (2.8%) of roughly 320,000 compounds were called active. Roughly 3% stayed inconclusive and do not appear here. Shown is part of a subset that was picked to be rich in actives. A call without a number means that no potency is given here. A number with no mark means an inactive call. Calls follow the shape of the dose curve; as a rule, active = well fitted activation curve with a large enough effect; inconclusive = small, poorly fitted or top-dose-only effect; inactive = no such curve, though single readings can be large or run the other way.
# Assay: qHTS Assay for Rab9 Promoter Activators; also: nearly all actives have a fitted effect of over 60% in size
# Details: Huh7 Rab9 promoter-luciferase reporter, luminescence, 24 h; series mostly up to 9.22 µM
# Procedure, shortened: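 Stable Rab9-luc Huh7, 1500 cells/well, 2 h settle; cmpd in DMSO, 24 h, 37 °C/5% CO2; luciferase reagent 10 min RT; luminescence.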
# Potency is read from the fitted curve at half-maximal effect.
SMILES,Potency,"activation, negative = inhibition"
Cc1ccc(C(=O)COc2cccc(NC(=O)c3ccco3)c2)cc1,inactive,–
CSc1nnc2ccc(-c3ccc(C)cc3)nn12,inactive,–
O=C(CSc1ccc(-c2ccco2)nn1)Nc1cccc(F)c1,inactive,–
CCC(=O)N1CCCc2ccccc21,inactive,–
CCc1nnc(NC(=O)c2cc(S(=O)(=O)N3CCCCC3)ccc2C)s1,inactive,–
O=C(c1ccccc1)N1CCN(C(=O)N2CCCCC2)CC1,inactive,–
COC(=O)c1ccc(/C=N/N2C(C)CCCC2C)cc1 (stereo unspecified),2240 nM (active),–
CC1CCCC(C)N1/N=C/c1ccccc1OC(F)F (stereo unspecified),inactive,–
CC(Sc1ncnc2c1cnn2-c1ccccc1)C(=O)Nc1ccc(N2CCOCC2)cc1 (stereo unspecified),inactive,–
COC(=O)c1ccc(NCC(=O)N2CCCCCC2)cc1,inactive,–
COc1ccc2oc(=O)c(C(=O)N3CCCC3)cc2c1,inactive,–
CN(Cc1ccccc1)C(=O)COc1ccccc1,2240 nM (active),–
Nn1c(SCC(=O)Nc2nccs2)nnc1-c1ccco1,inactive,–
c1ccc(-n2cccc2)c(N2CCCCC2)c1,inactive,–
Cc1ccnc(Nc2nc3ccccc3s2)n1,1410 nM (active),–
O=C(Nc1cccnc1Cl)c1cc(-c2cccc(Cl)c2)on1,inactive,–
Cc1nc(-c2ccccc2)sc1C(=O)/C=C/N(C)C,2820 nM (active),–
CCOc1ccc(S(=O)(=O)NCCC(=O)NCC2CCCO2)cc1 (stereo unspecified),inactive,–
O=C(c1ccc(Cl)c(S(=O)(=O)N2CCCCCC2)c1)N1CCN(c2ccc(O)cc2)CC1,inactive,–
CC(=O)c1ccc(N2Cc3ccccc3C2)cc1,1780 nM (active),–
COc1ccc(Cl)cc1NC(=O)COc1ccc2c(c1)OCO2,inactive,–
O=C(Nc1ccc([N+](=O)[O-])cc1)OCCc1ccccn1,3550 nM (active),–
COc1ccc(Cn2c(=S)[nH]c3cc(C(=O)N4CCCCC4)ccc3c2=O)cc1,inactive,–

SMILES,Potency,"activation, negative = inhibition"
CCCC(=O)N1c2ccc(-c3csc(N)n3)cc2CC1C (stereo unspecified),2820 nM (active),–
S=C(Nc1cccnc1)Nc1ccccn1,–,-1.03% [at 1.84 µM]
O=C(COc1ccccc1O)NC1CCCC1,inactive,–
CCc1ccc2oc(-c3ccc(N)cc3)nc2c1,501 nM (active),–
O=C(NCCc1ccccn1)c1nc(Cn2cc([N+](=O)[O-])cn2)no1,inactive,–
CCCc1cc(C(=O)Nc2ccc(Cl)cn2)cs1,447 nM (active),–
COc1ccc(C(=O)Nc2ccc(N3CCC(C)CC3)cc2)cc1Br,inactive,–
CCCc1ccc(C(=O)COC(=O)CN2C(=O)NC3(CCCCC3C)C2=O)cc1 (stereo unspecified),inactive,–
O=C(c1ccc(F)cc1)n1c(=S)nc2ccccn21,891 nM (active),–
CCCN(CC(=O)NC(=O)NC1CCCCC1)CC(=O)Nc1cc(Cl)ccc1Cl,inactive,–
CC(C(=O)N1CCc2ccccc21)N(C)CC(=O)Nc1ccc(F)cc1 (stereo unspecified),inactive,–
Nc1c(C(=O)Nc2ccc3c(c2)OCCO3)nnn1Cc1ccccc1,1260 nM (active),–
O=C(COC(=O)C1(c2ccc(F)cc2)CCCC1)N1CCNC1=O,inactive,–
COc1ccc(C2=NN(C(=O)CSc3nnnn3C)C(c3ccco3)C2)cc1 (stereo unspecified),inactive,–
Cc1csc(NC(=O)C2CCN(S(=O)(=O)c3ccccc3)CC2)n1,inactive,–
CC(C)CN(C(=O)c1cccc(S(=O)(=O)N2CCCCC2)c1)C1CCS(=O)(=O)C1 (stereo unspecified),inactive,–
CCCC(=O)Nc1nc2ccc(NC(=O)c3c(F)c(F)c(OC)c(F)c3F)cc2s1,inactive,–
CCCCN(C(=O)c1nn(C)c(=O)c2ccccc12)c1c(N)n(CCC)c(=O)[nH]c1=O,inactive,–
Cc1cc(NC(=O)COc2ccccc2C#N)no1,3550 nM (active),–
CCCn1c(N)c(C(=O)CSc2nnc3n2CCCCC3)c(=O)[nH]c1=O,inactive,–
Cc1nc(C)c(C(=O)Nc2ccc(C)c(F)c2)o1,inactive,–
O=C(NCCC1=CCCCC1)c1ccc(Cl)c([N+](=O)[O-])c1,inactive,–
O=C(NCC1(N2CCCCC2)CCCCC1)c1ccc(NS(=O)(=O)c2ccc(F)cc2)cc1,inactive,–

SMILES,Potency,"activation, negative = inhibition"
Cc1cccc(C(=O)OCC(=O)Nc2ccc(F)cc2)c1,inactive,–
CC(C)CCNC(=O)c1ccc2c(Cl)c3c(nc2c1)CCC3,794 nM (active),–
C/C(=N\NC(=O)C(N)=O)c1ccc2c(c1)OCCO2,inactive,–
COc1ccc(-c2noc(-c3ccc(C)cc3)n2)cc1,2000 nM (active),–
COCCCNc1nc2c(-c3cccc(C)c3)nnn2c2ccc(Cl)cc12,inactive,–
CCCCc1nc2cc(C(=O)NCCc3cnn(C)c3)ccc2o1,inactive,–
Nc1ncnc2c1c(I)cn2[C@@H]1C[C@H](N)[C@@H](O)[C@H]1O,inactive,–
Cc1ccc(S(=O)(=O)Nc2nc3ccccc3s2)cc1[N+](=O)[O-],inactive,–
CCC(=O)Nc1ccc2nn(-c3ccc(F)cc3)nc2c1,631 nM (active),–
COc1ccc([C@H]2CC(=O)C=C(/C=C/c3ccccc3)C2)cc1,inactive,–
O=C(OCC(=O)N1CCOCC1)c1ccc2ccccc2c1,inactive,–
O=C(Nc1ccc(Br)cn1)c1ccc([N+](=O)[O-])o1,inactive,–
COc1cccc(NC(=O)CN(C)C(=O)c2cc(C3CC3)nn2-c2ccccc2)c1,inactive,–
COCc1nnc(NC(=O)c2ccc3c(c2)OCO3)s1,2820 nM (active),–
COc1ccc(-c2nnc3n2CCCCC3)cc1,inactive,–
COc1cccc(-c2ccc3c(c2)S(=O)(=O)c2cccc(C(=O)O)c2C3=O)c1OC,inactive,–
COc1cccc(NC(=O)COC(=O)/C=C/c2ccco2)c1,inactive,–
CCCCCc1c(C)nc(N2CCN(Cc3ccc4c(c3)OCO4)CC2)[nH]c1=O,inactive,–
O=C(c1ccc(F)cc1)N1CCC(n2nnc3ccccc32)CC1,1120 nM (active),–
CC(C)(Oc1ccc(Cl)cc1)C(=O)OCC(=O)NCCc1ccc(S(N)(=O)=O)cc1,inactive,–
COC(=O)c1cc(NS(=O)(=O)c2ccc3c(c2)c(=O)n(C)c(=O)n3C)cc(C(=O)OC)c1,inactive,–
CCc1nc(SCC(=O)NNC(=O)c2ccc(C)cc2)c2ccccc2n1,inactive,–
COC(=O)CNS(=O)(=O)c1ccc(Cc2ccc(S(=O)(=O)NCC(=O)OC)cc2)cc1,1260 nM (active),–

SMILES,Potency,"activation, negative = inhibition"
CC(NC(=O)COC(=O)c1ccc2c(c1)OCO2)c1ccccc1 (stereo unspecified),inactive,–
CCC1(CC)NC(=O)N(CC(=O)OCC(=O)c2cc(C)c(C)cc2C)C1=O,inactive,–
CCCCSc1nnc(-c2ccc(C)cc2)o1,1580 nM (active),–
CN(CC(=O)NCCc1ccc(F)cc1)CC(=O)Nc1ccc(F)c(F)c1F,inactive,–
O=S(=O)(NCCCCCCNS(=O)(=O)c1c(F)cccc1F)c1ccc2c(c1)OCCO2,inactive,–
CN(C)S(=O)(=O)c1ccc2oc(SCC(=O)Nc3ccccc3F)nc2c1,1410 nM (active),–
CN(CC(=O)NC(=O)Nc1ccccc1F)Cc1ccccc1,inactive,–
COc1ccc(/C(C)=N/NC(=O)c2ccc3nc[nH]c3c2)cc1,inactive,–
CCc1ccccc1OCC(=O)Nc1ccc(C)c(S(=O)(=O)N2CCCCCC2)c1,inactive,–
Cc1occc1-c1nnc(SCC(=O)NC2(C#N)CCCC2)n1C,inactive,–
CCOc1ccc(N/C=C/C(=O)c2ccccc2)cc1,316 nM (active),–
c1ccc(-n2nc3ccccc3n2)cc1,inactive,–
Cc1cc(F)ccc1S(=O)(=O)Nc1ccc(C(=O)N(C)Cc2ccco2)cc1,inactive,–
COc1ccccc1C(=O)NC(CCSC)C(=O)N1CCN(C(C)=O)CC1 (stereo unspecified),inactive,–
O=C(CSc1nnc(Nc2ccccc2F)s1)NC1CCCC1,inactive,–
Cc1ccc(NC(=O)CCCNC(=O)c2ccc(Cl)cc2)cc1S(=O)(=O)N1CCOCC1,inactive,–
O=C(CN1CCc2ccccc2C1)Nc1cccc(S(=O)(=O)N2CCOCC2)c1,inactive,–
CC(=O)Nc1cccc(C(=O)OCC(=O)NCc2cc(C)c(O)c(C)c2)c1,inactive,–
Nc1c(C(=O)NCc2ccccc2)sc2nc3c(cc12)C(=O)CCC3,inactive,–
COc1cccc(C(=O)Nc2ccc(N3CCN(C(=O)c4ccco4)CC3)cc2)c1,inactive,–
Cc1ccc(NC(=O)CN(C)S(=O)(=O)c2cnc[nH]2)cc1C,inactive,–
O=C(COC(=O)c1ccc(Oc2ccccc2)cc1)Nc1nnc(-c2ccccc2)o1,inactive,–
CCN(CC(=O)Nc1ccc(OC)cc1)C(=O)CSCc1ccc(C)cc1,inactive,–

SMILES,Potency,"activation, negative = inhibition"
Cn1nc(C(=O)OCC(=O)N(Cc2ccccc2)C(C)(C)C)c2ccccc2c1=O,inactive,–
COc1ccccc1CC(=O)Nc1ccc(F)cc1F,inactive,–
Cc1occc1C(=O)Nc1nnc(-c2ccncc2)s1,inactive,–
CS(=O)(=O)c1ccc2nc(NC(=O)c3ccc(Cl)nc3)sc2c1,inactive,–
COCCn1cnnc1SCC(=O)Nc1cccc(S(=O)(=O)N2CCCCC2)c1,inactive,–
Cc1cccc(S(=O)(=O)CC(=O)Nc2nc(-c3ccccc3)cs2)c1,inactive,–
Cc1cccc(NS(=O)(=O)c2cccc(C(=O)NNC(=O)c3ccccc3O)c2)c1,inactive,–
O=C(CSc1ncnc2sccc12)N1CCN(C(=O)c2cccs2)CC1,inactive,–
CC(=O)c1c(C)[nH]c(C(=O)COc2ccc3c(C)cc(=O)oc3c2)c1C,inactive,–
CCN(CC)S(=O)(=O)c1ccc(N2CCOCC2)c(NC(=O)c2ccc(=O)n(C)n2)c1,inactive,–
O=C(c1c(F)cccc1F)N1CCN(S(=O)(=O)c2ccc3c(c2)OCCO3)CC1,inactive,–
CC(C)N(Cc1nnc(-c2ccccc2Br)o1)C(=O)c1cc(Cl)nc2ccccc12,inactive,–
Cc1ccccc1Nc1nc(N)nc(CSc2ccccc2)n1,1410 nM (active),–
C/C(=N\Nc1ccc(S(N)(=O)=O)cc1[N+](=O)[O-])c1cccs1,inactive,–
CCOc1c(Nc2cccc(Cl)c2)c(=O)c1=O,inactive,–
CCCCN1C(=O)C(=O)N(CC(=O)Nc2cccc(C(C)=O)c2)C1=O,inactive,–
Cc1ccc(NC(=O)Cn2nnc(C(=O)NCc3ccco3)c2N)c(C)c1,inactive,–
COc1ccc(/C=C2\SC(=O)N(CCC(=O)NC3CCS(=O)(=O)C3)C2=O)cc1 (stereo unspecified),2510 nM (active),–
O=C(Cn1nnc(-c2ccccc2)n1)NC(=O)NC1CCCC1,inactive,–
